{"source": "PubChem BioAssay (NCI)", "note": "The panel holds about 79,000 compounds, 15% with a hit somewhere; the sample as a whole holds those more often. Calls of active or inactive are those of the source. Rule as the data show it: active = growth inhibition above about 70%; inactive = the rest."}
{"assay": "NCI Yeast Anticancer Drug Screen. Data for the cln2 rad14 strain (AID 165);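 also: 0% = growth equal to vehicle treated cultures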", "details": "S. cerevisiae cln2 rad14 strain, at 50.0 µM, active compounds read high", "summary_of_the_method": "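Each compound was tested on cln2 rad14 yeast. Inhibition of growth was calculated against vehicle-exposed controls.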"}
{"smiles": "CCN(CC)CCOC(=O)C1CCCCC1C(=O)C1CCCCC1", "note": "(stereo not given)", "growth inhibition": "34.5% (inactive)"}
{"smiles": "O=c1c2cc(Br)ccc2ncn1COCc1ccccc1", "growth inhibition": "54% (inactive)"}
{"smiles": "C=C1C(=O)OC2C1CCC(=C)C1CC(O)C(=C)C12", "note": "(stereo not given)", "growth inhibition": "92.4% (active)"}
{"smiles": "CCC(CC)=NNc1ccc([N+](=O)[O-])cc1", "growth inhibition": "95.3% (active)"}
{"smiles": "CCN(CC)CCNc1ccc(C)c2oc3ccc(O)cc3c(=O)c12", "growth inhibition": "25.1% (inactive)"}
{"smiles": "CCOC(=O)C[P+](c1ccc(C)cc1)(c1ccc(C)cc1)c1ccc(C)cc1", "growth inhibition": "89.2% (active)"}
{"smiles": "Cc1ccc(C)c(C(=O)/C=C/C(=O)O)c1", "growth inhibition": "40.6% (inactive)"}
{"smiles": "CCCC/C=C(/CCCCOCOCCOC)[Si](C)(C)C", "growth inhibition": "86.1% (active)"}
{"smiles": "C=C1C2Oc3ccccc3C1N(c1ccccc1)O2", "note": "(stereo not given)", "growth inhibition": "39.1% (inactive)"}
{"smiles": "NC(=O)N/N=C1/CC2CCCCC2c2ccccc21", "note": "(stereo not given)", "growth inhibition": "19.2% (inactive)"}
{"smiles": "CC(CCN)(CCN)[N+](=O)[O-]", "growth inhibition": "46.3% (inactive)"}
{"smiles": "COC(=O)/C=C(\\NC1CC(OC2C[C@](O)(C(C)=O)Cc3c(O)c4c(c(O)c32)C(=O)c2c(OC)cccc2C4=O)OC(C)C1O)C(=O)OC", "note": "(stereo not given in full)", "growth inhibition": "94.9% (active)"}
{"smiles": "CCOc1ccc(N=Nc2ccccc2)cc1", "growth inhibition": "38% (inactive)"}
{"smiles": "O=C(CNS(=O)(=O)Cc1ccccc1)NCC(=O)NNc1ccccc1", "growth inhibition": "44.4% (inactive)"}
{"smiles": "CC1(C)c2ccccc2Cc2cc3ccccc3nc21", "growth inhibition": "25.2% (inactive)"}
{"smiles": "CC(=O)Nc1ccc(C(C)(C)c2ccc(C)cc2)cc1", "growth inhibition": "3.75% (inactive)"}
{"smiles": "CC[C@]1(O)C[C@H]2[C@@H]3CCc4cc(OC)ccc4[C@H]3CC[C@]2(C)[C@H]1O", "growth inhibition": "68.9% (inactive)"}
{"smiles": "CCCCSc1nc2c([nH]1)c(=S)n(C)c(=S)n2C", "growth inhibition": "69.7% (inactive)"}
{"smiles": "CN(Cc1cc(C(C)(C)C)cc(Br)c1O)Cc1cc(C(C)(C)C)cc(Br)c1O", "growth inhibition": "89.5% (active)"}
{"smiles": "Oc1cc2c(cc1C(c1ccc(F)cc1)N1CCCCC1)OCO2", "note": "(stereo not given)", "growth inhibition": "54.9% (inactive)"}
{"smiles": "CCCCCCCN(CCCCCCC)CC(O)Cc1cc2c(c3ccccc13)CCCC2", "note": "(stereo not given)", "growth inhibition": "98.7% (active)"}
{"smiles": "Cc1c2ccncc2c(C)c2c1sc1ccccc12", "growth inhibition": "88.8% (active)"}
{"smiles": "c1ccc2c(c1)OCC(CNCCNCC1COc3ccccc3O1)O2", "note": "(stereo not given)", "growth inhibition": "87% (active)"}
{"smiles": "CC(C)(C)c1ccc(Sc2ncnc3ccccc23)cc1", "growth inhibition": "71.2% (active)"}
{"smiles": "C(#Cc1ccccc1)Sc1ccccc1", "growth inhibition": "23.1% (inactive)"}
{"smiles": "CCOC(=O)NC(NNc1ccc([N+](=O)[O-])cc1[N+](=O)[O-])(C(F)(F)F)C(F)(F)F", "growth inhibition": "98.7% (active)"}
{"smiles": "O=C1/C(=C/c2cccc(O)c2)COc2ccccc21", "growth inhibition": "91.6% (active)"}
{"smiles": "CNC1=C2NC(=O)/C(C)=C\\C=C\\C(C)C(O)C(C)C(O)C(C)C(OC(C)=O)C(C)C(OC)/C=C/OC3(C)Oc4c(C)c(O)c(c(c4C3=O)C1=O)C2=O", "note": "(stereo not given)", "growth inhibition": "49% (inactive)"}
{"smiles": "COc1ccc(Cc2c(-c3ccc(C)cc3)n[nH]c(=O)c2C2C(=O)N(c3ccccc3)N=C2c2ccccc2)cc1", "note": "(stereo not given)", "growth inhibition": "96% (active)"}
{"smiles": "Cc1ccc(Cc2n[nH]c(=O)n2N2C(=O)c3ccccc3C2=O)cc1", "growth inhibition": "-5.1% (inactive)"}
{"smiles": "COc1cc2c(c(C3C(=O)N(C)c4ccc(Br)cc43)c1OC)OCO2", "note": "(stereo not given)", "growth inhibition": "-3.8% (inactive)"}
{"smiles": "CCCCCCCCC1N(C)CCCN1C", "growth inhibition": "98.3% (active)"}
{"smiles": "C1=Cc2ccccc2/C1=C/c1ccccc1", "growth inhibition": "61.8% (inactive)"}
{"smiles": "COC(=O)c1ccc2ccccc2c1C(=O)c1ccc(F)cc1", "growth inhibition": "61.7% (inactive)"}
{"smiles": "CCNC(=S)N/N=C(/C)c1cccc(/C(C)=N\\NC(=S)NCC)n1", "growth inhibition": "19.1% (inactive)"}
{"smiles": "c1ccc2c(c1)ccc1ncccc12", "growth inhibition": "-12.2% (inactive)"}
{"smiles": "Cc1nc(N)nn1C", "growth inhibition": "6.7% (inactive)"}
{"smiles": "COC(=O)C1=C(C)NC(C)=C(C(=O)OC)C1c1ccc(NCc2ccccc2)c([N+](=O)[O-])c1", "growth inhibition": "0.55% (inactive)"}
{"smiles": "CCc1ccccc1NC(=O)C(C#N)C1=C(Cl)C(=O)c2ccccc2C1=O", "note": "(stereo not given)", "growth inhibition": "50.9% (inactive)"}
{"smiles": "O=C(O)c1ccc2ccccc2c1C(=O)c1cccc2ccccc12", "growth inhibition": "92.1% (active)"}
{"assay": "NCI Yeast Anticancer Drug Screen. Data for the bub3 strain (AID 167)", "details": "S. cerevisiae bub3 mutant strain, at 5.0 µM (retest, dose inferred, filed as 0.5), active compounds read high", "summary_of_the_method": "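In this screen, a yeast mutant lacking normal mitotic checkpoint function is challenged with compound. Relative growth versus vehicle gives the inhibition value.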"}
{"smiles": "CCN(CC)CCOC(=O)C1CCCCC1C(=O)C1CCCCC1", "note": "(stereo not given)", "growth inhibition": "-3% (inactive)"}
{"smiles": "O=c1c2cc(Br)ccc2ncn1COCc1ccccc1", "growth inhibition": "15% (inactive)"}
{"smiles": "C=C1C(=O)OC2C1CCC(=C)C1CC(O)C(=C)C12", "note": "(stereo not given)", "growth inhibition": "2% (inactive)"}
{"smiles": "CCC(CC)=NNc1ccc([N+](=O)[O-])cc1", "growth inhibition": "4% (inactive)"}
{"smiles": "CCN(CC)CCNc1ccc(C)c2oc3ccc(O)cc3c(=O)c12", "growth inhibition": "-4% (inactive)"}
{"smiles": "CCOC(=O)C[P+](c1ccc(C)cc1)(c1ccc(C)cc1)c1ccc(C)cc1", "growth inhibition": "21% (inactive)"}
{"smiles": "Cc1ccc(C)c(C(=O)/C=C/C(=O)O)c1", "growth inhibition": "27% (inactive)"}
{"smiles": "CCCC/C=C(/CCCCOCOCCOC)[Si](C)(C)C", "growth inhibition": "-3% (inactive)"}
{"smiles": "C=C1C2Oc3ccccc3C1N(c1ccccc1)O2", "note": "(stereo not given)", "growth inhibition": "1% (inactive)"}
{"smiles": "NC(=O)N/N=C1/CC2CCCCC2c2ccccc21", "note": "(stereo not given)", "growth inhibition": "0% (inactive)"}
{"smiles": "CC(CCN)(CCN)[N+](=O)[O-]", "growth inhibition": "-5% (inactive)"}
{"smiles": "COC(=O)/C=C(\\NC1CC(OC2C[C@](O)(C(C)=O)Cc3c(O)c4c(c(O)c32)C(=O)c2c(OC)cccc2C4=O)OC(C)C1O)C(=O)OC", "note": "(stereo not given in full)", "growth inhibition": "7% (inactive)"}
{"smiles": "CCOc1ccc(N=Nc2ccccc2)cc1", "growth inhibition": "-13% (inactive)"}
{"smiles": "O=C(CNS(=O)(=O)Cc1ccccc1)NCC(=O)NNc1ccccc1", "growth inhibition": "1% (inactive)"}
{"smiles": "CC1(C)c2ccccc2Cc2cc3ccccc3nc21", "growth inhibition": "-3% (inactive)"}
{"smiles": "CC(=O)Nc1ccc(C(C)(C)c2ccc(C)cc2)cc1", "growth inhibition": "4% (inactive)"}
{"smiles": "CC[C@]1(O)C[C@H]2[C@@H]3CCc4cc(OC)ccc4[C@H]3CC[C@]2(C)[C@H]1O", "growth inhibition": "2% (inactive)"}
{"smiles": "CCCCSc1nc2c([nH]1)c(=S)n(C)c(=S)n2C", "growth inhibition": "-12% (inactive)"}
{"smiles": "CN(Cc1cc(C(C)(C)C)cc(Br)c1O)Cc1cc(C(C)(C)C)cc(Br)c1O", "growth inhibition": "-11% (inactive)"}
{"smiles": "Oc1cc2c(cc1C(c1ccc(F)cc1)N1CCCCC1)OCO2", "note": "(stereo not given)", "growth inhibition": "-8% (inactive)"}
{"smiles": "CCCCCCCN(CCCCCCC)CC(O)Cc1cc2c(c3ccccc13)CCCC2", "note": "(stereo not given)", "growth inhibition": "3% (inactive)"}
{"smiles": "Cc1c2ccncc2c(C)c2c1sc1ccccc12", "growth inhibition": "55% (inactive)"}
{"smiles": "c1ccc2c(c1)OCC(CNCCNCC1COc3ccccc3O1)O2", "note": "(stereo not given)", "growth inhibition": "43% (inactive)"}
{"smiles": "CC(C)(C)c1ccc(Sc2ncnc3ccccc23)cc1", "growth inhibition": "3% (inactive)"}
{"smiles": "C(#Cc1ccccc1)Sc1ccccc1", "growth inhibition": "29% (inactive)"}
{"smiles": "CCOC(=O)NC(NNc1ccc([N+](=O)[O-])cc1[N+](=O)[O-])(C(F)(F)F)C(F)(F)F", "growth inhibition": "19% (inactive)"}
{"smiles": "O=C1/C(=C/c2cccc(O)c2)COc2ccccc21", "growth inhibition": "58% (inactive)"}
{"smiles": "CNC1=C2NC(=O)/C(C)=C\\C=C\\C(C)C(O)C(C)C(O)C(C)C(OC(C)=O)C(C)C(OC)/C=C/OC3(C)Oc4c(C)c(O)c(c(c4C3=O)C1=O)C2=O", "note": "(stereo not given)", "growth inhibition": "-2% (inactive)"}
{"smiles": "COc1ccc(Cc2c(-c3ccc(C)cc3)n[nH]c(=O)c2C2C(=O)N(c3ccccc3)N=C2c2ccccc2)cc1", "note": "(stereo not given)", "growth inhibition": "63% (inactive)"}
{"smiles": "Cc1ccc(Cc2n[nH]c(=O)n2N2C(=O)c3ccccc3C2=O)cc1", "growth inhibition": "18% (inactive)"}
{"smiles": "COc1cc2c(c(C3C(=O)N(C)c4ccc(Br)cc43)c1OC)OCO2", "note": "(stereo not given)", "growth inhibition": "4% (inactive)"}
{"smiles": "CCCCCCCCC1N(C)CCCN1C", "growth inhibition": "-52% (inactive)"}
{"smiles": "C1=Cc2ccccc2/C1=C/c1ccccc1", "growth inhibition": "-4% (inactive)"}
{"smiles": "COC(=O)c1ccc2ccccc2c1C(=O)c1ccc(F)cc1", "growth inhibition": "25% (inactive)"}
{"smiles": "CCNC(=S)N/N=C(/C)c1cccc(/C(C)=N\\NC(=S)NCC)n1", "growth inhibition": "18% (inactive)"}
{"smiles": "c1ccc2c(c1)ccc1ncccc12", "growth inhibition": "6% (inactive)"}
{"smiles": "Cc1nc(N)nn1C", "growth inhibition": "0% (inactive)"}
{"smiles": "COC(=O)C1=C(C)NC(C)=C(C(=O)OC)C1c1ccc(NCc2ccccc2)c([N+](=O)[O-])c1", "growth inhibition": "1% (inactive)"}
{"smiles": "CCc1ccccc1NC(=O)C(C#N)C1=C(Cl)C(=O)c2ccccc2C1=O", "note": "(stereo not given)", "growth inhibition": "94% (active)"}
{"smiles": "O=C(O)c1ccc2ccccc2c1C(=O)c1cccc2ccccc12", "growth inhibition": "0% (inactive)"}
